The text below walks through data of PubChem BioAssay AID1347404 (Pan Lab, Icahn School of Medicine at Mount Sinai, 2020).

Screen size: about 140,000 compounds; about 860 (0.61%) were called active. Cut-off read from the data, not from the text of the source: active = inhibition above about 25%; inactive = the rest. Shown is part of a subset that was picked to be rich in actives.

Sequence of E3 ubiquitin-protein ligase RBX1 (Homo sapiens) + Cullin-1 (Homo sapiens) (P62877 whole entry, looked up): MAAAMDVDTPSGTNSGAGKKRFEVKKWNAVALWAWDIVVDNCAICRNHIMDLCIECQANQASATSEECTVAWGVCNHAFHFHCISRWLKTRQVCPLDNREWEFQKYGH
Sequence of E3 ubiquitin-protein ligase RBX1 (Homo sapiens) + Cullin-1 (Homo sapiens) (Q13616 whole entry, looked up): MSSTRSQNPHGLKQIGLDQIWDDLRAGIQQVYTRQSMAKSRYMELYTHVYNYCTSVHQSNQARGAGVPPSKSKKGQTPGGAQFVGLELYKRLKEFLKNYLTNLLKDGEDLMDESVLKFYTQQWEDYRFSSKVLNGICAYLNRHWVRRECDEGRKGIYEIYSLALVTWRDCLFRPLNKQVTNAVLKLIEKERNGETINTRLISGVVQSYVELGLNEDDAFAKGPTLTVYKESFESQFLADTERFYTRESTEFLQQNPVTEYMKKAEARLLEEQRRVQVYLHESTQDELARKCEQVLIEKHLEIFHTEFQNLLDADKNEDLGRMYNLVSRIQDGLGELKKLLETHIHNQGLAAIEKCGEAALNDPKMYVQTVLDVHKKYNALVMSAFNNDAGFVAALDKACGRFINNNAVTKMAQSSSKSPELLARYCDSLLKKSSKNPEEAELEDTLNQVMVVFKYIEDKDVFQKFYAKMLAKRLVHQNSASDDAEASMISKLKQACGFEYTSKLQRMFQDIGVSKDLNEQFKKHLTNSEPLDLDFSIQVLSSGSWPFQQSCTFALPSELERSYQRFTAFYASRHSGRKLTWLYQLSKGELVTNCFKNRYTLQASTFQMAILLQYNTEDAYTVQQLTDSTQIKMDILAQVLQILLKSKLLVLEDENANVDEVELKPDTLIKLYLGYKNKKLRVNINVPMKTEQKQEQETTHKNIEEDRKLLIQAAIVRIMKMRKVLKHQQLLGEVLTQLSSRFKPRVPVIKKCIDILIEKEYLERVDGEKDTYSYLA

The test addresses E3 ubiquitin-protein ligase RBX1 (Homo sapiens) + Cullin-1 (Homo sapiens) (UniProt P62877+Q13616). In words: inhibitors of human ROC1-CUL1 ubiquitin ligase activity (AID 1347404). The conditions noted are these: in vitro K48 di-Ub FRET, acceptor:donor ratio, 45 min; at 10 µM; active compounds read high.
For `COc1cccc(-c2nn3c(-c4cccc(C(F)(F)F)c4)nnc3s2)c1`, the inhibition (in general, the change of the read-out against control, counted positive when it falls) is -4.15% (inactive). The same measure for `O=C([C@@H]1C[C@H]1c1ccccc1)N1CCOc2ccc(CN3CCN(c4ncccn4)CC3)cc2C1`: -2.65% (inactive); for `Cc1ccc(C2=NN3C(=N)/C(=C/c4ccco4)C(=O)N=C3S2)cc1`: 34.8% (active). On to `CC(C)C1=NN2C(=N)/C(=C/c3cccc(OCc4ccc(F)cc4)c3)C(=O)N=C2S1`, for which the inhibition was -4.78% (inactive).

On to `COc1ccccc1NC(=O)NC1CC(=O)N(CC(C)(C)C)C1` (centres undefined), for which the inhibition was -2.73% (inactive). On to `COc1ccc(C(=O)Nc2ccc3nc(N4CCCCC4)cc(C)c3c2)cc1OC`, for which the inhibition was -8.5% (inactive). The value for `Cc1cccc(C(=O)Nc2ccc(C)cc2C)c1` was -1.04% (inactive). `O=C(NCN1CCN(CNC(=O)c2cccnc2)CC1)c1cccnc1`: the inhibition is -0.31% (inactive).

With `Fc1cc(Br)cc2c1NC(c1ccccc1C(F)(F)F)C1CC=CC21` (centres undefined), the inhibition was 1.76% (inactive). Take `CC(=O)c1ccc(NC(=O)CCCC(=O)OCC(=O)c2ccc(-c3ccccc3)cc2)cc1`: the inhibition is -6.85% (inactive). As to `Brc1ccc(C#Cc2cccs2)cc1`, the inhibition was -4.29% (inactive). The value for `CCOc1ccc(/C=C2\C(=O)NN(c3ccc(Cl)c(Cl)c3)C2=O)cc1OCC` was 1.02% (inactive); that for `Nc1c(C(=O)Nc2ccc(F)c(Cl)c2)sc2nc(-c3ccc(F)cc3)ccc12` was -0.694% (inactive); that for `O=C(COc1ccccc1Cl)Nc1nncs1` was 2.7% (inactive). The value for `Clc1ccc(-c2cc3ccccc3o2)cc1` was -1.45% (inactive); that for `CCN(Cc1nccn1C)C(=O)c1ccc(N(C)CC2CCCCN2C)nc1` (centres undefined) was -0.562% (inactive). The same measure for `CCn1c2ccccc2c2cc(C=Nc3cccc(Cl)c3C)ccc21`: -4.47% (inactive). For the compound `CCOC(=O)C(C(=O)OCC)c1ccc(OC)cc1[N+](=O)[O-]`, the inhibition is 2.12% (inactive). The same measure for `Cc1c(CN2CCc3[nH]nc(-c4cccc(F)c4)c3C2)cnn1C`: 8.08% (inactive). The same measure for `O=C(COC(=O)c1cc(Cl)c(Cl)cc1C(=O)OCC(=O)c1ccccc1)c1ccccc1`: 7.68% (inactive); for `Cc1cc2nc(N3CCC(C(=O)NC45CC6CC(CC(C6)C4)C5)CC3)nc(C)c2cc1C`: 17.1% (inactive). The value for `COc1ccc(OC)c(/C=C/C(=O)c2ccc(OC)c(OC)c2)c1` was -2.06% (inactive). With `O=[N+]([O-])c1ccccc1/C=N/Nc1nc2c(s1)CCCC2`, the inhibition was -4.02% (inactive). For the compound `CCN1CCN(c2nc(-c3ccc(OC)cc3)cc(=O)[nH]2)CC1`, the inhibition was 5.84% (inactive). The value for `CN(C)S(=O)(=O)N1CCC(C(=O)Nc2ccc(Cl)c(C(F)(F)F)c2)CC1` was 6.61% (inactive); that for `Nc1c(S(=O)(=O)O)cc(Nc2ccc(-c3ccc(Nc4cc(S(=O)(=O)O)c(N)c5c4C(=O)c4ccccc4C5=O)cc3)cc2)c2c1C(=O)c1ccccc1C2=O` was 94.8% (active).

`O=C(Nc1cccc(Cl)c1)C(=S)NCc1ccco1`: the inhibition was 3.18% (inactive).

In the case of `Oc1ccc2oc(SCCOCCOCCOCCSc3cc4cc(O)ccc4o3)cc2c1`, the inhibition is 0.44% (inactive). Regarding `COCCCN1C(=O)CC(CC(=O)N2CCN(C)C(c3ccccc3)C2)(c2ccccc2OC)C1=O` (centres undefined), the inhibition was 9.56% (inactive). The value for `Cc1cnc(Sc2nccn2C)c([N+](=O)[O-])c1` was -1.03% (inactive). The value for `CCCCCCCCCCCCOc1c(OC)cc(C(=O)O)cc1OC` was 26.5% (active); that for `O=C(c1ccc2c(c1)C1C=CCC1C(c1ccccc1)N2)N1CCOCC1` (centres undefined) was -11.2% (inactive).

Regarding `Cn1c(CC(=O)c2ccc(F)cc2)nccc1=O`, the inhibition is 2.65% (inactive).

In the case of `CCOC(=O)C1C(C)=NC(=O)NC1c1cn(-c2ccccc2)nc1-c1ccc(Cl)cc1` (centres undefined), the inhibition was -6.88% (inactive). The value for `O=C(O)c1cccc(N2N=C(c3ccc4c5c(cccc35)C(=O)N(c3ccccc3)C4=O)CC2c2ccccc2)c1` (centres undefined) was 44.6% (active); that for `CCCC(=O)NC(=S)Nc1ccccc1Sc1ncnc2scc(-c3ccccc3)c12` was 3.87% (inactive); that for `COC(=O)c1ccc2c(c1)C1C=CCC1C(c1cccc([N+](=O)[O-])c1)N2` (centres undefined) was 5.03% (inactive).

Turning to `COc1ccc(-c2cc(-c3ccc(C)cc3)nc3sc(C(=O)Nc4ccc(C)cc4C)c(N)c23)cc1OC`, the inhibition is 7.9% (inactive). Take `O=C(C[n+]1c2ccccc2n2nc3c(cc21)c1cccc2cccc3c21)Nc1nc2ccccc2[nH]1`: the inhibition is 93.1% (active). The value for `Cc1ccc2nc(CNC(=O)Cn3nnnc3CN3CCC(C)CC3)cn2c1` was -3.66% (inactive); that for `Cc1ccc(C2Oc3ccccc3C3CC(c4cccs4)=NN32)o1` (centres undefined) was 0.171% (inactive); that for `CC(C)(C)NS(=O)(=O)Cc1ccc(Cl)cc1Cl` was 7.68% (inactive). The value for `CCN(CC)C(=O)CSc1nc2sc3c(c2c(=O)n1C)CCC3` was 1.01% (inactive); that for `Cc1nc2ccccc2n1/N=C/c1ccccc1` was 3.45% (inactive); that for `Cc1noc(C)c1C(=O)Nc1ccc(C(F)(F)F)cc1` was 1.67% (inactive). The same measure for `CC1=Nc2nnnn2C(c2ccc(Br)cc2)C1C(=O)Nc1ccccc1` (centres undefined): 0.6% (inactive); for `COC(=O)C1=C(C)O[C@]23CCC[C@]12CC(=O)C3`: 2.4% (inactive).

For the compound `Cc1ccc(C(=O)Nc2ccc(-c3nnc(SCC(=O)Nc4ccc(F)cc4)n3C)cc2)cc1`, the inhibition is 2.28% (inactive). The value for `O=C(OCc1ccccc1)c1cncc(Br)c1` was -7.74% (inactive). The same measure for `CCn1cc(/C=C2\SC(=O)N(CC(=O)Nc3cccc(C)c3)C2=O)c2ccccc21`: 0.178% (inactive); for `Cc1ccc(-c2c3nnc4ccccc4c3nc3sc4c(=O)[nH]c(C)nc4c23)cc1`: 6.93% (inactive); for `O=C1SC(=Nc2ccccc2)N=C1Cc1cccc(OC(=O)c2ccccc2)c1`: 2.05% (inactive). As to `CN1CCC2(CC1)CC(=O)NC2=O`, the inhibition is -1.86% (inactive).

Turning to `COc1cc(OC)c(OC)cc1CN1CC[C@@H](N2CCC(O)CC2)[C@H](O)C1`, the inhibition is 13% (inactive).
